# Measured values from PubChem BioAssay AID1159580 (chemical genetic matrix, 2015).
# Values joined by “and” are separate entries in the source; they are usually repeats but may differ in a detail not shown here. Equal values may be shown once. Hit rate of the full screen: of about 5,500 compounds, about 2,000 (36%) were called active. About 18% were inconclusive and are not listed. This is one part of the list. Unmarked numbers belong to inactive results. Rule as the data show it: active = normalized growth mostly below about 0.91 (no sharp cut-off); inconclusive = no clear call, values can overlap the other calls; inactive = mostly above about 0.92.
# Assay: chemical genetic growth profiling, strain panel (AID 1159580);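 also: tested at 20 µM; growth read once vehicle control cultures reached saturation at 30 °C; 1 = growth at the plate median or of vehicle wells; lower values mean less growth of the strain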
# Settings: S. cerevisiae deletion strains, growth OD
smiles,measurement,setting,value
CCCCNc1ccc(C(=O)OCCN(C)C)cc1,normalized growth,"locus YAL013W, strain DEP1, hits give low values",1.01
same,normalized growth,"locus YAL021C, strain ccr4, hits give low values",0.978
same,normalized growth,"locus YAL026C, strain drs2, hits give low values",1.02
same,normalized growth,"locus YAL030W, strain snc1, hits give low values",0.999
same,normalized growth,"locus YAL040C, strain CLN3, hits give low values",0.929
same,normalized growth,"locus YBL061C, strain skt5, hits give low values",1.02
same,normalized growth,"locus YBR009C, strain hhf1, hits give low values",0.978
same,normalized growth,"locus YBR021W, strain FUR4, hits give low values",1.02
same,normalized growth,"locus YBR023C, strain chs3, hits give low values",1.01
same,normalized growth,"locus YBR171W, strain sec66, hits give low values",1.02
same,normalized growth,"locus YBR229C, strain ROT2, hits give low values",1.01
same,normalized growth,"locus YBR231C, strain swc5, hits give low values",1
same,normalized growth,"locus YBR279W, strain paf1, hits give low values",1.01
same,normalized growth,"locus YCL011C, strain gbp2, hits give low values",1.03
same,normalized growth,"locus YCL016C, strain dcc1, hits give low values",1.02
same,normalized growth,"locus YCL029C, strain bik1, hits give low values",1.01
same,normalized growth,"locus YCL061C, strain MRC1 (second series), hits give low values",1.01
same,normalized growth,"locus YCL069W, strain vba3, hits give low values",1.01
same,normalized growth,"locus YCR088W, strain abp1, hits give low values",1.01
same,normalized growth,"locus YDL005C, strain med2, hits give low values",1.01
same,normalized growth,"locus YDL035C, strain GPR1, hits give low values",1.01
same,normalized growth,"locus YDL040C, strain nat1, hits give low values",1.01
same,normalized growth,"locus YDL074C, strain BRE1, hits give low values",1.02
same,normalized growth,"locus YDL101C, strain DUN1, hits give low values",1.01
same,normalized growth,"locus YDL134C, strain PPH21, hits give low values",1.01
same,normalized growth,"locus YDL185W, strain tfp1, hits give low values",1.02
same,normalized growth,"locus YDL192W, strain arf1, hits give low values",1.01
same,normalized growth,"locus YDR001C, strain nth1, hits give low values",1.01
same,normalized growth,"locus YDR069C, strain doa4, hits give low values",0.991
same,normalized growth,"locus YDR101C, strain arx1, hits give low values",1.01
same,normalized growth,"locus YDR137W, strain rgp1, hits give low values",1.17 [resistant] (active)
same,normalized growth,"locus YDR150W, strain NUM1, hits give low values",1.01
same,normalized growth,"locus YDR159W, strain sac3, hits give low values",1.01
same,normalized growth,"locus YDR162C, strain NBP2, hits give low values",0.998
same,normalized growth,"locus YDR195W, strain ref2",0.952
same,normalized growth,"locus YDR297W, strain sur2, hits give low values",1.02
same,normalized growth,"locus YDR318W, strain mcm21, hits give low values",1.02
same,normalized growth,"locus YDR334W, strain swr1, hits give low values",1.04
same,normalized growth,"locus YDR335W, strain msn5, hits give low values",1.04
same,normalized growth,"locus YDR363W, strain ESC2, hits give low values",1.01
same,normalized growth,"locus YDR388W, hits give low values",1.02
same,normalized growth,"locus YDR392W, strain spt3, hits give low values",1.09
same,normalized growth,"locus YDR502C, strain sam2, hits give low values",1
same,normalized growth,"locus YEL003W, strain gim4, hits give low values",1.01
same,normalized growth,"locus YEL037C, strain rad23, hits give low values",1.02
same,normalized growth,"locus YEL061C, strain CIN8 (second series), hits give low values",1.02
same,normalized growth,"locus YEL061C, strain CIN8, hits give low values",1.01
same,normalized growth,"locus YER002W, strain NOP16, hits give low values",0.995
same,normalized growth,"locus YER015W, strain faa2, hits give low values",1.01
same,normalized growth,"locus YER016W, strain bim1, hits give low values",1.02
same,normalized growth,"locus YER110C, hits give low values",1.02
same,normalized growth,"locus YER111C, strain swi4, hits give low values",1.01
same,normalized growth,"locus YER155C, strain BEM2 (second series), hits give low values",0.95
same,normalized growth,"locus YER155C, strain BEM2, hits give low values",0.999
same,normalized growth,"locus YER167W, strain BCK2, hits give low values",1.01
same,normalized growth,"locus YFR010W, strain ubp6, hits give low values",0.991
same,normalized growth,"locus YGL078C, strain dbp3, hits give low values",1.02
same,normalized growth,"locus YGL086W, strain mad1, hits give low values",0.997
same,normalized growth,"locus YGL167C, strain pmr1, hits give low values",1.01
same,normalized growth,"locus YGL173C, strain kem1, hits give low values",1
same,normalized growth,"locus YGL227W, strain vid30, hits give low values",1.01
same,normalized growth,"locus YGL240W, strain doc1, hits give low values",1.01
same,normalized growth,"locus YGL248W, strain PDE1, hits give low values",0.998
same,normalized growth,"locus YGL253W, strain hxk2, hits give low values",1.03
same,normalized growth,"locus YGR078C, strain PAC10, hits give low values",1.01
same,normalized growth,"locus YGR135W, strain pre9, hits give low values",1
same,normalized growth,"locus YGR229C, strain SMI1, hits give low values",1.03
same,normalized growth,"locus YGR252W, strain gcn5, hits give low values",0.915
same,normalized growth,"locus YHR013C, strain ard1, hits give low values",0.993
same,normalized growth,"locus YHR027C, strain rpn1, hits give low values",1.01
same,normalized growth,"locus YHR030C, strain SLT2, hits give low values",1.01 and 0.96
same,normalized growth,"locus YHR079C, strain IRE1 (second series), hits give low values",1.02
same,normalized growth,"locus YHR079C, strain IRE1, hits give low values",0.977
same,normalized growth,"locus YHR094C, strain hxt1, hits give low values",1.02
same,normalized growth,"locus YHR129C, strain ARP1, hits give low values",1
same,normalized growth,"locus YHR142W, strain chs7, hits give low values",1.06
same,normalized growth,"locus YHR200W, strain rpn10, hits give low values",1.02
same,normalized growth,"locus YIL066C, strain RNR3, hits give low values",1.01
same,normalized growth,"locus YIL073C, strain SPO22, hits give low values",1.04
same,normalized growth,"locus YIL125W, strain kgd1, hits give low values",1.02
same,normalized growth,"locus YIR030C, strain dcg1, hits give low values",1.02
same,normalized growth,"locus YJL092W, strain hpr5, hits give low values",1.02
same,normalized growth,"locus YJL095W, strain BCK1 (second series), hits give low values",1.02
same,normalized growth,"locus YJL095W, strain BCK1, hits give low values",0.991 and 0.961
same,normalized growth,"locus YJL115W, strain asf1, hits give low values",1.03
same,normalized growth,"locus YJL129C, strain trk1, hits give low values",1.01
same,normalized growth,"locus YJL134W, strain LCB3, hits give low values",1
same,normalized growth,"locus YJL154C, strain vps35, hits give low values",1.01
same,normalized growth,"locus YJL164C, strain tpk1, hits give low values",0.996
same,normalized growth,"locus YJL166W, strain qcr8, hits give low values",1.02
same,normalized growth,"locus YJL168C, strain set2, hits give low values",1.02
same,normalized growth,"locus YJL187C, strain SWE1 (second series), hits give low values",1.01
same,normalized growth,"locus YJR043C, strain POL32, hits give low values",1.02
same,normalized growth,"locus YJR066W, strain TOR1, hits give low values",0.926
